# Measured values reported in ChEMBL document CHEMBL2218924, “A broad activity screen in support of a chemogenomic map for kinase signalling research and drug discovery” (Biochem J, 2013).
# Experiments:
# [1] = molecular target: T1, Serine/threonine-protein kinase TBK1 (Homo sapiens) (UniProt Q9UHD2); conditions: at 10 µM
# T1 sequence (whole entry): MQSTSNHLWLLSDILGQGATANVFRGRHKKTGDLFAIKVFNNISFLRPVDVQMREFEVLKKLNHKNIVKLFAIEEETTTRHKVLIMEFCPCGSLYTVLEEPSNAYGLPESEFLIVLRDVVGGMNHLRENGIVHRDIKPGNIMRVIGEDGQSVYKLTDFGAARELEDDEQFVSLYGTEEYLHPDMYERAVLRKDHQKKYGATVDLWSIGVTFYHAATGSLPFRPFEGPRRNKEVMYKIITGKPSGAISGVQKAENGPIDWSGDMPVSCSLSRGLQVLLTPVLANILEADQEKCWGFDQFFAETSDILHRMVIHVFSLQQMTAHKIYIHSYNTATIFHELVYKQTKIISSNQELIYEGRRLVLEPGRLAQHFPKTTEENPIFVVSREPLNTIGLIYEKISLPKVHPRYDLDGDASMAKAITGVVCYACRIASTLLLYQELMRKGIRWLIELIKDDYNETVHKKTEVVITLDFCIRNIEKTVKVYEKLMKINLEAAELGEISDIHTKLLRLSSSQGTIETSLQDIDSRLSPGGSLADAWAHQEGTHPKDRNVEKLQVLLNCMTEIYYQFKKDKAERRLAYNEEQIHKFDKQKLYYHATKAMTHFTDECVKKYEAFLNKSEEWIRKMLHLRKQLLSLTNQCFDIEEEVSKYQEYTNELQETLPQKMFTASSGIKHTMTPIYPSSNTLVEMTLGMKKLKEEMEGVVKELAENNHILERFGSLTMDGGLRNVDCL
# [2] = molecular target: T2, Inhibitor of nuclear factor kappa-B kinase subunit alpha (Homo sapiens) (UniProt O15111); conditions: at 1 µM
# T2 sequence (whole entry): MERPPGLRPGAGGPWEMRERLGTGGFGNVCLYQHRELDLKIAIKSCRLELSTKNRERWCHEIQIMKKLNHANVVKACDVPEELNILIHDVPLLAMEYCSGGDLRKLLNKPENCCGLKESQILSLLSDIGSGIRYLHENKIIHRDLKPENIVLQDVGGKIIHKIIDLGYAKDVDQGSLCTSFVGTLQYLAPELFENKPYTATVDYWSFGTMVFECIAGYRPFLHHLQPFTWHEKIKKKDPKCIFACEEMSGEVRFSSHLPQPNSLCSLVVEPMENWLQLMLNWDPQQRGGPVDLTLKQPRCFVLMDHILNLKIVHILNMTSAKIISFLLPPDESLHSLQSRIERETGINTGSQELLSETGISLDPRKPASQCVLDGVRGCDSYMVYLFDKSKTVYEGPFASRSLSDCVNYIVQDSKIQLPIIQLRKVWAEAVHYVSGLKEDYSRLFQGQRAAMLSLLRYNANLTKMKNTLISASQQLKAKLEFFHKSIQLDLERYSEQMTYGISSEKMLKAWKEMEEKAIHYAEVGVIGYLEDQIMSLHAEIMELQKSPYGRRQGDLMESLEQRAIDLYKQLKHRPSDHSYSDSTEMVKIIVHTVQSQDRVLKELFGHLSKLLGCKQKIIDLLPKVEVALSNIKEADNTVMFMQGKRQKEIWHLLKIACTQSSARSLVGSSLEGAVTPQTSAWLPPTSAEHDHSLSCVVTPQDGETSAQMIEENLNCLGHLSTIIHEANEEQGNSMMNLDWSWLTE
# [3] = molecular target: T2, Inhibitor of nuclear factor kappa-B kinase subunit alpha (Homo sapiens); conditions: at 10 µM
# [4] = molecular target: T3, Inhibitor of nuclear factor kappa-B kinase subunit beta (Homo sapiens) (UniProt O14920); conditions: at 10 µM
# T3 sequence (whole entry): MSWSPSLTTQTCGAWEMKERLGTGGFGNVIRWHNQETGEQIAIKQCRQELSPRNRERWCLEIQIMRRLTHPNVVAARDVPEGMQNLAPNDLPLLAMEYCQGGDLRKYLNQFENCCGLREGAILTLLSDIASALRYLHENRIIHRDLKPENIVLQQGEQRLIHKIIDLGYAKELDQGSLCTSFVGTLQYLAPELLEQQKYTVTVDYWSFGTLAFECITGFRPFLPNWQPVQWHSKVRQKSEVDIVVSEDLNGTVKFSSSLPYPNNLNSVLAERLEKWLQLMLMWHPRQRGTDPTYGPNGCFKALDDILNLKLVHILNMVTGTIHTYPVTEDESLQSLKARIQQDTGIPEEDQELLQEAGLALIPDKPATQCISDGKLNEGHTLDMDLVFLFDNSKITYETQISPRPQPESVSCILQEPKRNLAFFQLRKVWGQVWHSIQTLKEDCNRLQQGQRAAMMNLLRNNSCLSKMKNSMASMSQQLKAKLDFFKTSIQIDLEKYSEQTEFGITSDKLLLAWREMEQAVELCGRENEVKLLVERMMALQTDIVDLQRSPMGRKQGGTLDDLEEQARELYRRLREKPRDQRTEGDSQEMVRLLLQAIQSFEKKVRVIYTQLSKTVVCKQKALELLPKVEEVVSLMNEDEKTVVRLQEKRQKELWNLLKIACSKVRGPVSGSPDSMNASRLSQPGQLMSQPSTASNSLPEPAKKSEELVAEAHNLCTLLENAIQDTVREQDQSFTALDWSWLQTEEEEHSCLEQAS
# [5] = molecular target: Interleukin-1 receptor-associated kinase 1 (Homo sapiens) (UniProt P51617); conditions: at 1 µM
# Interleukin-1 receptor-associated kinase 1 (Homo sapiens), sequence (P51617 whole entry, looked up): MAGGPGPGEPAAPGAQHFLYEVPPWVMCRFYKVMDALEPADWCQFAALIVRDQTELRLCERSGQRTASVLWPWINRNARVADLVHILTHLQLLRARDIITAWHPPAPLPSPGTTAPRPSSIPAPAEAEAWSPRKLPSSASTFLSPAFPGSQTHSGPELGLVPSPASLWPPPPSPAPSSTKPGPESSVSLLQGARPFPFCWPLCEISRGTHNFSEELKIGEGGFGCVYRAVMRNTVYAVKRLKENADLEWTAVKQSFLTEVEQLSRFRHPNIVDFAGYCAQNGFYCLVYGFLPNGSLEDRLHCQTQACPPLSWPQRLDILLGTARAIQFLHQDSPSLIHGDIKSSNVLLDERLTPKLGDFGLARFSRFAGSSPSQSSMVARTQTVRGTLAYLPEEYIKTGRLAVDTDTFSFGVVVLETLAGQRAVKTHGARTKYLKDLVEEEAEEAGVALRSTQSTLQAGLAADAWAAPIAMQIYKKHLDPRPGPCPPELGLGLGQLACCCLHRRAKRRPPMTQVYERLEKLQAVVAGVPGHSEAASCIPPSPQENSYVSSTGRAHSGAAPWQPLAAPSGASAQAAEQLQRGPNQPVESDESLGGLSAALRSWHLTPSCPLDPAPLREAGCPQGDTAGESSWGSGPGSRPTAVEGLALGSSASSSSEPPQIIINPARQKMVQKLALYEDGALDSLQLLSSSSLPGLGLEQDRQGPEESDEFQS
# [6] = molecular target: Interleukin-1 receptor-associated kinase 1 (Homo sapiens) (UniProt P51617); conditions: at 10 µM
# [7] = molecular target: T4, Interleukin-1 receptor-associated kinase 4 (Homo sapiens) (UniProt Q9NWZ3); conditions: at 1 µM
# T4 sequence (whole entry): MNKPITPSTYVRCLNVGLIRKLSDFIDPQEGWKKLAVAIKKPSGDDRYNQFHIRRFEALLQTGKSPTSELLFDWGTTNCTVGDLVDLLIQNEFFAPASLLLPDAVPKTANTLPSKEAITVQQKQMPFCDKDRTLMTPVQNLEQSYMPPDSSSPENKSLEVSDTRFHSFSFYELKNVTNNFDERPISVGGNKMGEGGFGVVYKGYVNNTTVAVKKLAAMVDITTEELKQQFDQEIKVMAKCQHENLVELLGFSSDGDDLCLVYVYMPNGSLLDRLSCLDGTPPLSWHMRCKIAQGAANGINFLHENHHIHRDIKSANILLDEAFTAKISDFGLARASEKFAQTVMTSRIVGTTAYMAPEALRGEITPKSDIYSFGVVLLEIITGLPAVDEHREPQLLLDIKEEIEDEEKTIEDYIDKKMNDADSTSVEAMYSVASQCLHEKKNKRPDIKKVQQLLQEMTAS
# [8] = molecular target: T4, Interleukin-1 receptor-associated kinase 4 (Homo sapiens); conditions: at 10 µM
# [9] = molecular target: Insulin receptor-related protein (Homo sapiens) (UniProt P14616); conditions: at 1 µM
# Insulin receptor-related protein (Homo sapiens), sequence (P14616 27-742 limits assumed): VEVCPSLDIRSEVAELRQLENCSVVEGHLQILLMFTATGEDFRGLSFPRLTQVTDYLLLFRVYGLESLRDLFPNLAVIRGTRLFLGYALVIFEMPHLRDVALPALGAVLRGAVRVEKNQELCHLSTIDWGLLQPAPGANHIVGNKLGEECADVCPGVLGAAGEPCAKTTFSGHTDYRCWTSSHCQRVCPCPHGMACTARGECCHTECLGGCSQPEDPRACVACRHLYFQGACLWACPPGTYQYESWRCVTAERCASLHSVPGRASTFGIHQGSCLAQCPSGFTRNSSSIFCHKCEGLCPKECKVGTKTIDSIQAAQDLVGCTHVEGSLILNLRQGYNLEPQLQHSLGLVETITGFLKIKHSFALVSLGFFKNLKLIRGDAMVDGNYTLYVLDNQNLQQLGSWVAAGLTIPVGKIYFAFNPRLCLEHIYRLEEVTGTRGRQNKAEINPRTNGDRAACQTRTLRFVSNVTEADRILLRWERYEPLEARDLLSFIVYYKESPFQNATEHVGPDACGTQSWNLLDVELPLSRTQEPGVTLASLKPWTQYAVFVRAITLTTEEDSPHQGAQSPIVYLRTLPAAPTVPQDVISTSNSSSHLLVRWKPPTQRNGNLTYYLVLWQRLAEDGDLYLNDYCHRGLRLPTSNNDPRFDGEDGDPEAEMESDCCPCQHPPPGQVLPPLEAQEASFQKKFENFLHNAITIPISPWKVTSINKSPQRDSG
# Insulin receptor-related protein (Homo sapiens), sequence (P14616 747-1297 limits assumed): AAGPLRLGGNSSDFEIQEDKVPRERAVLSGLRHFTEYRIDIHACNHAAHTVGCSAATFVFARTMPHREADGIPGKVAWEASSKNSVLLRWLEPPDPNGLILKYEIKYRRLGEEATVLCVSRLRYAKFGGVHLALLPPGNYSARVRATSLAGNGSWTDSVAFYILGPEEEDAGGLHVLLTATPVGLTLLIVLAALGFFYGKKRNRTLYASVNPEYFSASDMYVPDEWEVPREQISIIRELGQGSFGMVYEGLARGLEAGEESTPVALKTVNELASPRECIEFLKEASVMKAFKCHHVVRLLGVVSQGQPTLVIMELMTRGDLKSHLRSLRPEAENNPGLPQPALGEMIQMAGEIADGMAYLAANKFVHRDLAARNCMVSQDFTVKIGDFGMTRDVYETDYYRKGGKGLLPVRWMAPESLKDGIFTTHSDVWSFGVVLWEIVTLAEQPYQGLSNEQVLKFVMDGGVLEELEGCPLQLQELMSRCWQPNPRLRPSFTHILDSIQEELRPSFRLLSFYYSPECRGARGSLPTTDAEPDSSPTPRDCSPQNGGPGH
# [10] = molecular target: Insulin receptor-related protein (Homo sapiens) (UniProt P14616); conditions: at 10 µM
# [11] = molecular target: Insulin receptor (Homo sapiens) (UniProt P06213); conditions: at 1 µM
# Insulin receptor (Homo sapiens), sequence (P06213 28-758 limits assumed): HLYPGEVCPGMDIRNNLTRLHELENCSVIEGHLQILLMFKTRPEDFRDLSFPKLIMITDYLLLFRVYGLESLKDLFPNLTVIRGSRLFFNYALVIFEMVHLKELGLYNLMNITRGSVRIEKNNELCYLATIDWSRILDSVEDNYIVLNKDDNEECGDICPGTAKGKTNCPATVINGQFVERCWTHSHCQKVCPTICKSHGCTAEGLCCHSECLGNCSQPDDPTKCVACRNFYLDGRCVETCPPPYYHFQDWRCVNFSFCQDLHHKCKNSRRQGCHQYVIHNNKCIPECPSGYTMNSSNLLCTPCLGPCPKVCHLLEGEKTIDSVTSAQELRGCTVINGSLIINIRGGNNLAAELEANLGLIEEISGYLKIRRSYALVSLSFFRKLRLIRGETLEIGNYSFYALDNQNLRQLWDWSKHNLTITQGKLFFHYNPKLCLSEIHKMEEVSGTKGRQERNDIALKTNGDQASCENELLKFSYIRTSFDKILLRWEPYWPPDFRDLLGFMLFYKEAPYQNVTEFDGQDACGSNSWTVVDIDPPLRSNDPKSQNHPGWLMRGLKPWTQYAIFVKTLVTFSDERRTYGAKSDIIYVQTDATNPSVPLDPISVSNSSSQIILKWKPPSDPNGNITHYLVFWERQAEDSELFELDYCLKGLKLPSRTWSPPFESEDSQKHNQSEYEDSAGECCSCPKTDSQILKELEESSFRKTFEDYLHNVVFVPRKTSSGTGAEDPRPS
# Insulin receptor (Homo sapiens), sequence (P06213 763-1382 limits assumed): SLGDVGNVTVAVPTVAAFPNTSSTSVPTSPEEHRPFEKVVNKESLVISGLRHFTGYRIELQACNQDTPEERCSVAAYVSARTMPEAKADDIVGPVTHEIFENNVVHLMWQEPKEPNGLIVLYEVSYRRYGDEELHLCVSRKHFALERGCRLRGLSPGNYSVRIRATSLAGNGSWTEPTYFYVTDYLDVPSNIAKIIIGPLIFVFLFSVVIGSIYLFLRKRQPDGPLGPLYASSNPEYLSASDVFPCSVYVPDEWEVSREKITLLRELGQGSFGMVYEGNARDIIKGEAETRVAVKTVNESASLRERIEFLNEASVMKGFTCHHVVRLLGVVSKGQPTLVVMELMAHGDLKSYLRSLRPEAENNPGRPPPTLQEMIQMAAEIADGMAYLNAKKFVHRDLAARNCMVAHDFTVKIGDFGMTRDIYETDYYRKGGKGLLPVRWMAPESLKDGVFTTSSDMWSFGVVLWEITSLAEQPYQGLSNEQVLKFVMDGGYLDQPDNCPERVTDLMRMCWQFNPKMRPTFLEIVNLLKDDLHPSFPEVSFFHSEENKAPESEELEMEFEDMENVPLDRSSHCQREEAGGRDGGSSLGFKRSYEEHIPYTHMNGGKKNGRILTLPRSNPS
# [12] = molecular target: Insulin receptor (Homo sapiens) (UniProt P06213); conditions: at 10 µM
# [13] = molecular target: Insulin receptor (Homo sapiens) (UniProt P06213); conditions: at 1 µM; remark: listed apart in the source
# [14] = molecular target: Insulin receptor (Homo sapiens) (UniProt P06213); conditions: at 10 µM; remark: listed apart in the source
# [15] = molecular target: T5, TGF-beta receptor type-1 (Homo sapiens) (UniProt P36897); conditions: at 10 µM
# T5 sequence (whole entry): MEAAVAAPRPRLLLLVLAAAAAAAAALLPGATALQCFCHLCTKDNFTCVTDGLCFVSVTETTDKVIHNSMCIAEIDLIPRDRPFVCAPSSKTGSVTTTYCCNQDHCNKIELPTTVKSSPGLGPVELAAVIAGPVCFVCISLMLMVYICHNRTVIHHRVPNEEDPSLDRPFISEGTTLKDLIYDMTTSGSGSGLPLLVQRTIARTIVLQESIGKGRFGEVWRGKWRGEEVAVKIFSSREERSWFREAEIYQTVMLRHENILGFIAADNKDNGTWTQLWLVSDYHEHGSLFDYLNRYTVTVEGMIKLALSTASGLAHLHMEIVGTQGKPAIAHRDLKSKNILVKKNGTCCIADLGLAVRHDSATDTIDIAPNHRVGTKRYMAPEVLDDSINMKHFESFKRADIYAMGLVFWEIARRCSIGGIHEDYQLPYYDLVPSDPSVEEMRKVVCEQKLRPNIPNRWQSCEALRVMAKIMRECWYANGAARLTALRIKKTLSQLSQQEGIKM
# [16] = molecular target: T5, TGF-beta receptor type-1 (Homo sapiens); conditions: at 1 µM
# [17] = molecular target: T3, Inhibitor of nuclear factor kappa-B kinase subunit beta (Homo sapiens); conditions: at 1 µM
# [18] = molecular target: T6, Tyrosine-protein kinase ITK/TSK (Homo sapiens) (UniProt Q08881); conditions: at 1 µM
# T6 sequence (whole entry): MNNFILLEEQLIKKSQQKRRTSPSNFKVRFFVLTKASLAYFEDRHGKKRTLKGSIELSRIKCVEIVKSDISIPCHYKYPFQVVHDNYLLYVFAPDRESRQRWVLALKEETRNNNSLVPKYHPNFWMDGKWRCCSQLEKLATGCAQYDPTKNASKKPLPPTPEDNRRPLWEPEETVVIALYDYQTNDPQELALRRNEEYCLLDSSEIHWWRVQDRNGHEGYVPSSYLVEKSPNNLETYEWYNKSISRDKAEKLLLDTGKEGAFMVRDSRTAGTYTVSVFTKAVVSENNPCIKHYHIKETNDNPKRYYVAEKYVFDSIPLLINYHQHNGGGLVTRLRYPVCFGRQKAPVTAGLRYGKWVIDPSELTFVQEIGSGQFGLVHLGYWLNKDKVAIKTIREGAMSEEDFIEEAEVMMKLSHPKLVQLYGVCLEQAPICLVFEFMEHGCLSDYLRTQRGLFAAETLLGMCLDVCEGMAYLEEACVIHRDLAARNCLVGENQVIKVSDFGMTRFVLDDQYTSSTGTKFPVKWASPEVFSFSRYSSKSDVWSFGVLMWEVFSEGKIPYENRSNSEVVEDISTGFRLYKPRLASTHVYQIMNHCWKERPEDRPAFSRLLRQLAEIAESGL
# [19] = molecular target: Insulin-like growth factor 1 receptor (Homo sapiens) (UniProt P08069); conditions: at 10 µM
# Insulin-like growth factor 1 receptor (Homo sapiens), sequence (P08069 31-736 limits assumed): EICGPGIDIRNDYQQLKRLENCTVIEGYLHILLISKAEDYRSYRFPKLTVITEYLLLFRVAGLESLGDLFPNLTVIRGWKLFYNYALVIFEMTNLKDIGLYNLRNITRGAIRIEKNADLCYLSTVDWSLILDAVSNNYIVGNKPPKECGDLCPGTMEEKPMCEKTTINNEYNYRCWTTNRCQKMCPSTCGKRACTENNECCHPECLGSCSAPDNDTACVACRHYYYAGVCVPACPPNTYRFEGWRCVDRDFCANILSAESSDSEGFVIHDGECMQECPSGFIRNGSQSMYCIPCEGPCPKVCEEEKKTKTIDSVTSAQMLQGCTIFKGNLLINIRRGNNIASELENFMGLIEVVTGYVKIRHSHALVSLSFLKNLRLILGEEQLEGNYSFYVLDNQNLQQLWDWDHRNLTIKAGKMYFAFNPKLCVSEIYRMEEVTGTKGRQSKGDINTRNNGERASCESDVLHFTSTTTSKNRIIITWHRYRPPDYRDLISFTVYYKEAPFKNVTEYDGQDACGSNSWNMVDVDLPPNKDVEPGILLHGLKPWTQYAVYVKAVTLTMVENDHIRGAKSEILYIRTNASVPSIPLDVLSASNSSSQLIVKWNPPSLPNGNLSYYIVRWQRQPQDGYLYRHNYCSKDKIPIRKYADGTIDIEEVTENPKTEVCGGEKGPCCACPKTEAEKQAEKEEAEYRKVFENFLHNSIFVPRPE
# Insulin-like growth factor 1 receptor (Homo sapiens), sequence (P08069 741-1367 limits assumed): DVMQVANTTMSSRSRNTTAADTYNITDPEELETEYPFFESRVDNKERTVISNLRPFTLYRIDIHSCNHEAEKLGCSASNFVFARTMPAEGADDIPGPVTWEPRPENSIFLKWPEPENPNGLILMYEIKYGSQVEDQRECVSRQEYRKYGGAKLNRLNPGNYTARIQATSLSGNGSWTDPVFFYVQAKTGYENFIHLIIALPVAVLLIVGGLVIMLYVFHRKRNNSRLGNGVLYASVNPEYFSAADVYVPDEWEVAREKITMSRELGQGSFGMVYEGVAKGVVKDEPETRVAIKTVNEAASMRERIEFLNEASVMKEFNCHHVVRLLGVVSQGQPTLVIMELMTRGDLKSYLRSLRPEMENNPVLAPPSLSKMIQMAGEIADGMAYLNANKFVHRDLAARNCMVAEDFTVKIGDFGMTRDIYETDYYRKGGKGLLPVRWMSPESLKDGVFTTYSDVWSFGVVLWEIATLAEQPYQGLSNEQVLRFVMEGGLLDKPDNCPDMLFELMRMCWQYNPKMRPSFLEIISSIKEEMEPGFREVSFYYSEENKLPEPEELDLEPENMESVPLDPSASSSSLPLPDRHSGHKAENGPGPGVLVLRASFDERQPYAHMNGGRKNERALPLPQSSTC
smiles,measurement,setting,value
CC(C)(C)c1nc2c3ccc(F)cc3c3c(=O)[nH]ccc3c2[nH]1,residual activity,[1],3%
same,residual activity,[2],52%
same,residual activity,[3],32%
same,residual activity,[4],27%
same,residual activity,[5],55%
same,residual activity,[6],62%
same,residual activity,[7],61%
same,residual activity,[8],53%
same,residual activity,[9],101%
same,residual activity,[10],52%
O=C(Nc1ccc(Cl)cc1)c1ccccc1NCc1ccncc1,residual activity,[11],100%
same,residual activity,[12],79%
same,residual activity,[13],102%
same,residual activity,[14],100%
O=C1Nc2ccccc2/C1=C\c1c(Cl)[nH]c2ccccc12,residual activity,[1],43%
same,residual activity,[15],74%
same,residual activity,[8],69%
Oc1cccc(-c2nc(N3CCOCC3)c3oc4ncccc4c3n2)c1,residual activity,[1],67%
same,residual activity,[16],82%
same,residual activity,[15],91%
same,residual activity,[9],128%
same,residual activity,[10],84%
O=S(=O)(NCCNC/C=C/c1ccc(Br)cc1)c1cccc2cnccc12,residual activity,[1],66%
same,residual activity,[17],126%
same,residual activity,[4],100%
same,residual activity,[6],75%
CN([C@@H](Cc1ccc(OS(=O)(=O)c2cccc3cnccc23)cc1)C(=O)N1CCN(c2ccccc2)CC1)S(=O)(=O)c1cccc2cnccc12,residual activity,[11],134%
same,residual activity,[12],84%
CSc1nc(-c2ccc(F)cc2)c(-c2ccnc(NC(C)c3ccccc3)c2)[nH]1 (stereo not drawn),residual activity,[1],77%
same,residual activity,[3],95%
same,residual activity,[11],126%
same,residual activity,[12],93%
same,residual activity,[13],102%
same,residual activity,[14],98%
same,residual activity,[7],23%
same,residual activity,[8],13%
same,residual activity,[10],73%
same,residual activity,[18],70%
N#Cc1c(NC(=O)c2cccc3ccccc23)sc2c1CCCC2,residual activity,[1],73%
same,residual activity,[19],124%
same,residual activity,[4],100%
same,residual activity,[11],137%
same,residual activity,[14],92%
same,residual activity,[5],94%
same,residual activity,[6],95%
same,residual activity,[7],96%
same,residual activity,[8],72%
same,residual activity,[10],72%
O=C(Nc1nc2ccccc2n1CCN1CCOCC1)c1cccc([N+](=O)[O-])c1,residual activity,[1],60%
same,residual activity,[16],76%
same,residual activity,[5],11%
same,residual activity,[6],16%
same,residual activity,[7],13%
same,residual activity,[8],15%
same,residual activity,[18],74%
NC(=O)c1ccc(-c2nc(-c3ccc4c(c3)OCCO4)c(-c3ccccn3)[nH]2)cc1,residual activity,[1],72%
same,residual activity,[8],97%
same,residual activity,[9],124%
O=c1c(-c2ccc(F)cc2)c(-c2ccncc2)[nH]n1-c1ccc(Cl)cc1,residual activity,[15],30%
same,residual activity,[2],131%
CCOc1nc(NC(=O)Cc2cc(OC)ccc2OC)cc(N)c1C#N,residual activity,[1],68%
same,residual activity,[7],81%
same,residual activity,[8],81%
O=C1Cc2c([nH]c3ccc(Br)cc23)-c2ccccc2N1,residual activity,[1],31%
same,residual activity,[11],95%
same,residual activity,[13],93%
same,residual activity,[14],81%
same,residual activity,[5],94%
same,residual activity,[6],68%
same,residual activity,[7],81%
same,residual activity,[8],36%
same,residual activity,[10],82%
same,residual activity,[18],83%
O=C1NC(=O)C(c2cn(CCCO)c3ncccc23)=C1c1cnccn1,residual activity,[1],67%
same,residual activity,[11],122%
same,residual activity,[12],96%
same,residual activity,[13],94%
same,residual activity,[14],92%
same,residual activity,[5],98%
same,residual activity,[6],98%
same,residual activity,[7],87%
same,residual activity,[8],70%
same,residual activity,[18],94%
